Assay results reported in PubChem BioAssay.
Active and inactive are the calls of the source.

Legend:
[1] = system: Plasmodium falciparum Sir2 (PF13_0152, Sir2A); experiment: pfSir2 binders on small-molecule microarrays, primary screen, biochemical, small-molecule microarray, 635 nm fluorescence (AID 1098); conditions: small-molecule microarray binding, fluorescence 635 nm; higher = more signal;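 note: score merges spot fluorescence intensity with its signal-to-noise ratio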
[2] = small-molecule microarray binders of probe aDKK1, primary screen, biochemical, biotinylated probe, 635/667 nm fluorescence (AID 1099); conditions: higher = more signal;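 note: score merges 667nm spot fluorescence with signal to noise across triplicate slides; reference of the scale not given here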
[3] = small-molecule microarray binders of probe aCHRDL2, primary screen, biochemical, biotinylated probe, 635/667 nm fluorescence (AID 1100); conditions: higher = more signal
[4] = splicing luciferase reporter signal modulators, primary screen, spliceosome inhibition project, cell-based, HEK293, splice +/- reporter (AID 1101); conditions: luminescence, 24 h, higher = more signal, called active from +8 up or from −8 down;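 note: HEK293 cells carrying a splicing-competent luciferase reporter gene; test concentration not given here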
[5] = biological target: Fibroblast growth factor 10 (Homo sapiens) (UniProt O15520); experiment: FGF10 binders on small-molecule microarrays, primary screen, biochemical, small-molecule microarray, 635 nm fluorescence (AID 1102); conditions: FGF10 binding, fluorescence 635 nm, higher = more signal
[6] = system: glycogen synthase kinase-3 (GSK3A per assay name; protocol says GSK3B); experiment: GSK3 binders on small-molecule microarrays, primary screen, biochemical, small-molecule microarray, 635 nm fluorescence, GSK3A (AID 1103); conditions: small-molecule microarray binding, fluorescence 635 nm; higher = more signal; note: the record names both GSK3A and GSK3B
[7] = biological target: Epidermal growth factor receptor (Homo sapiens) (UniProt P00533); experiment: EGFR binders on small-molecule microarrays, primary screen, biochemical, small-molecule microarray, 635 nm fluorescence (AID 1104); conditions: EGFR binding, higher = more signal;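 note: score merges 667 nm emission intensity with spot signal to noise over triplicate slides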
[8] = biological target: Follistatin-related protein 3 (Homo sapiens) (UniProt O95633); experiment: FSTL3 binders on small-molecule microarrays, primary screen, biochemical, small-molecule microarray, 635 nm fluorescence (AID 1105); conditions: FSTL3 binding, higher = more signal;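 note: score merges emission near 667 nm and signal to noise per printed spot across three slides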
[9] = biological target: Dickkopf-related protein 1 (Homo sapiens) (UniProt O94907); experiment: DKK1 binders on small-molecule microarrays, primary screen, biochemical, small-molecule microarray, 635 nm fluorescence scan (AID 1106); conditions: DKK1 binding, higher = more signal;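 note: score merges emission near 667 nm with signal to noise over three replicate slides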
[10] = system: Inhibin beta A chain (activin A); experiment: INHBA (activin A) binders on microarrays, primary screen, biochemical, small-molecule microarray, 635 nm fluorescence scan (AID 1107); conditions: small-molecule microarray binding, higher = more signal;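 note: mouse activin A protein probed at 4.33 µg/mL on printed slides; score merges bound-protein fluorescence near 667 nm with spot signal-to-noise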

Chain of Epidermal growth factor receptor (Homo sapiens) (P00533 whole entry, looked up): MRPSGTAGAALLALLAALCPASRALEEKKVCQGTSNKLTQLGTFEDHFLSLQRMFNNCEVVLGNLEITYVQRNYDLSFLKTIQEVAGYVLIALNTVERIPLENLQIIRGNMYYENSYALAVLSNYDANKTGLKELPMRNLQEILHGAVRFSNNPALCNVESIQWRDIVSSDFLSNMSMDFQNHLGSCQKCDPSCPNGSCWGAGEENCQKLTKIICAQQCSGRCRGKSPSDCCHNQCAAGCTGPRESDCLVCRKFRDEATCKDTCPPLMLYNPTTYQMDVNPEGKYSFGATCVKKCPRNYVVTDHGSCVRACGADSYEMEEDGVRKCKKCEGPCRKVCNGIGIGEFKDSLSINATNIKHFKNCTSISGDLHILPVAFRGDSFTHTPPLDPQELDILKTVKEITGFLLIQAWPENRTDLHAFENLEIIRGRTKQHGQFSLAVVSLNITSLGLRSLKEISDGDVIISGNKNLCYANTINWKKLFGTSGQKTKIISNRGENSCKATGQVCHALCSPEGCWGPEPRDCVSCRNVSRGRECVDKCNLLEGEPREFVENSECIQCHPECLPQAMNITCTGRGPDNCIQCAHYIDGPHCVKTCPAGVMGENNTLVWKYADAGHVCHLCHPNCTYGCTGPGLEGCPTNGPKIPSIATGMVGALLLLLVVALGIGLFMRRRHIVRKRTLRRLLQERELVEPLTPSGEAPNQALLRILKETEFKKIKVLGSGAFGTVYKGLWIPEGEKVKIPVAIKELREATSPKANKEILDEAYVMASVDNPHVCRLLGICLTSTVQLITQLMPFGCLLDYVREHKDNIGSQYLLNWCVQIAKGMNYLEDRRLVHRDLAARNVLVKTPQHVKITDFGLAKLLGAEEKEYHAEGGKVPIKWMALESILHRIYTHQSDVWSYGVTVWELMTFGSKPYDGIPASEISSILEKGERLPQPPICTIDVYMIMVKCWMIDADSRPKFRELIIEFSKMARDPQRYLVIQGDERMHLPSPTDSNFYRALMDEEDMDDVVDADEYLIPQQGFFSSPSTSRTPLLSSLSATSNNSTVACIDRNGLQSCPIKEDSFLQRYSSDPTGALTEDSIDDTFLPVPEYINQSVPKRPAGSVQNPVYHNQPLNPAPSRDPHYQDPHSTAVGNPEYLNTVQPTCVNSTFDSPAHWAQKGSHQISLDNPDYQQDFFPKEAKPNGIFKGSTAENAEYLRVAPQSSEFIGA
Chain of Fibroblast growth factor 10 (Homo sapiens) (O15520 whole entry, looked up): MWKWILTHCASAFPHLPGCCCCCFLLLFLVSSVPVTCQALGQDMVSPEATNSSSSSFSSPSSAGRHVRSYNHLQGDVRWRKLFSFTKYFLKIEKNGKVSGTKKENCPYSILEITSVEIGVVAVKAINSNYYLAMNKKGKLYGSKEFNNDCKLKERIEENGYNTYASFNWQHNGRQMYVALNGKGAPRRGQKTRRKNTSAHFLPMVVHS
Chain of Follistatin-related protein 3 (Homo sapiens) (O95633 whole entry, looked up): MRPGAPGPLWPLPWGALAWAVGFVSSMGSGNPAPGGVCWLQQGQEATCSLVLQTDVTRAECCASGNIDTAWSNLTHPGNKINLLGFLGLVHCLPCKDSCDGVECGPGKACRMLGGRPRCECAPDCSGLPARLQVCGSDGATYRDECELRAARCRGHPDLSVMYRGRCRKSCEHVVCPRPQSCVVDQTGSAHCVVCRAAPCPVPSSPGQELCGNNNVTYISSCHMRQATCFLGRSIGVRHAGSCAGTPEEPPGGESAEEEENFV
Chain of Dickkopf-related protein 1 (Homo sapiens) (O94907 whole entry, looked up): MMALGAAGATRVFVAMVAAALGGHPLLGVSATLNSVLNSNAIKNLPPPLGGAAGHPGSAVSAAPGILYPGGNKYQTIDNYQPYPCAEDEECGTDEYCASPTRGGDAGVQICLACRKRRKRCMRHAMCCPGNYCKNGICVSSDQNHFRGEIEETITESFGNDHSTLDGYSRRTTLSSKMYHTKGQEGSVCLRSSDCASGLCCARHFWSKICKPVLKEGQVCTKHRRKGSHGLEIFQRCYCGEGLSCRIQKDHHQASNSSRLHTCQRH

Compound	composite z-score [1]	composite z-score [2]	composite z-score [3]	z-score [4]	composite z-score [5]	composite z-score [6]	composite z-score [7]	composite z-score [8]	composite z-score [9]	composite z-score [10]
Cc1ccc(S[C@]2(C(=O)NCCN3CCOCC3)CC(=O)N(C3CCCCC3)[C@@H]2c2ccc(CO)cc2)cc1	1.35	-0.0443	0.781	0.114 (inactive)	-0.103	0.606	-0.551	0.181	-0.55	0.602
[N-]=[N+]=NCc1ccccc1C[C@]1(C(=O)NCC(O)CO)COC(c2ccc(OCCCO)cc2)=N1 (stereo not given in full)	1.08	1.22	1.5	1.1 (inactive)	-0.0207	-0.493	-1.13	0.324	-0.372	0.462
COC(=O)[C@@]1(Cc2ccc(F)cc2)[C@H]2c3cc(C(=O)N4CCCC4)n(Cc4ccc(Cl)c(C(F)(F)F)c4)c3C[C@H]2CN1C(=O)c1ccccc1	1.11	2.11	1.58	-0.767 (inactive)	0.879	0.864	0.477	1.18	-0.652	0.864
O=C1O[C@H](c2ccccc2)[C@H](c2ccccc2)N2[C@H]1[C@@H](C(=O)Nc1nc3ccccc3s1)[C@]1(C(=O)Nc3ccc(C#CC4=CCCCC4)cc31)[C@H]2c1ccc(OCCO)cc1	0.956	-0.004	0.54	-0.718 (inactive)	1	1.3	0.202	0.891	0.779	0.881
O=C1O[C@@H](c2ccccc2)[C@@H](c2ccccc2)N2[C@@H](c3ccc(O)cc3)[C@]3(C(=O)Nc4ccc(C#CCCO)cc43)[C@@H](C(=O)O)[C@H]12	1.67	2.56	1.64	-0.545 (inactive)	0.472	-0.2	0.363	1.13	-0.107	1.76
C=C(C(=O)CC[C@@H](OC(C)=O)c1ccc(OCCO)cc1)C(C)C	0.167	-0.0523	0.104	1.02 (inactive)	1.57	-0.117	-0.544	-0.152	-0.207	0.815
CC(C)[Si]1(C(C)C)O[C@@H](c2ccccc2)c2cc(-c3ccc(-c4ccc(Cl)c(Cl)c4)o3)nc(CCc3ccccc3)c21	-0.708	0.147	0.731	0.428 (inactive)	-0.707	-0.345	-0.844	-1.54	-1.25	0.949
C=CCC(OC(C)=O)[C@@H]1[C@@H](N(Cc2ccc(-c3ccccc3)cc2)C(=O)c2ccc(C)cc2)c2cc(OCCCO)ccc2N1C(=O)Cc1ccc(OC)cc1 (stereo not given in full)	1.36	-0.0745	-0.216	-1.03 (inactive)	0.191	-0.159	0.0485	0.0762	0.22	1.23
Cc1ccc(S[C@]2(C(=O)NCC(C)C)CC(=O)N(Cc3ccccc3)[C@@H]2c2ccc(CO)cc2)cc1	0.959	-0.0941	1.09	0.00364 (inactive)	-0.514	-0.919	-1.14	-0.979	-1.06	-0.417
C=CCOC(=O)[C@H]1[C@@H]2C(=O)O[C@@H](c3ccccc3)[C@@H](c3ccccc3)N2[C@@H](c2ccc(OCCOC(=O)[C@H]3C[C@H]4C(=O)N[C@@H](CCCC[N+](C)(C)C)C(=O)N4[C@H]3c3ccc(O)cc3)cc2)[C@]12C(=O)Nc1ccccc12	1.63	-0.194	-0.135	-1.08 (inactive)	0.507	-0.112	-0.229	0.563	0.387	-0.196
COc1ccc(C#Cc2ccc3c(c2)[C@]2(C(=O)N3)[C@H](C(=O)N3CCN(c4ncccn4)CC3)[C@H]3C(=O)O[C@H](c4ccccc4)[C@H](c4ccccc4)N3[C@@H]2c2ccc(O)cc2)cc1	0.707	-0.015	0.612	-0.73 (inactive)	0.557	0.967	0.366	0.743	0.353	0.536
O=C(NCc1ccccc1)[C@@H]1c2ccccc2C(=O)N(Cc2cc(F)cc(C(F)(F)F)c2)[C@H]1c1ccc(CO)cc1	1.09	0.125	0.519	-0.945 (inactive)	0.29	0.243	-0.0881	0.588	-0.0135	0.517
COCCOC(=O)N1C(=O)[C@@]2(c3cc(C#CC4=CCCCC4)ccc31)[C@H](C(=O)N1CCN(c3ncccn3)CC1)[C@H]1C(=O)O[C@H](c3ccccc3)[C@H](c3ccccc3)N1[C@@H]2c1ccc(OCCO)cc1	-0.424	0.282	0.298	-0.902 (inactive)	1.3	1.18	0.959	1.37	0.994	1.26
CC(C)C[C@@H]1NC(=O)[C@@H]2C[C@H](C(=O)NCCCCN(C)C)[C@H](c3ccc(O)cc3)N2C1=O	0.791	0.147	0.874	0.619 (inactive)	-1.42	-0.439	-1.29	-0.401	-0.283	-0.134
COCCOC(=O)N1C(=O)[C@@]2(c3cc(C#CCCO)ccc31)[C@H](C(=O)NC[C@H](O)c1ccccc1)[C@H]1C(=O)O[C@H](c3ccccc3)[C@H](c3ccccc3)N1[C@@H]2c1ccc(OCCO)cc1	1.24	0.112	0.169	-1.33 (inactive)	0.901	1.3	0.887	1.26	0.512	0.585
COCCOC(=O)N1C(=O)[C@@]2(c3cc(C#CC4=CCCCC4)ccc31)[C@H](c1ccc(OCCO)cc1)N1[C@H](c3ccccc3)[C@H](c3ccccc3)OC(=O)[C@H]1[C@@H]2C(=O)Nc1nc2ccccc2s1	0.581	0.0643	0.153	-0.831 (inactive)	1.08	1.29	0.287	1.12	0.521	0.462
CC(=O)NCCCC[C@@H]1NC(=O)[C@@H]2C[C@H](C(=O)NCc3ccc(F)cc3)[C@H](c3ccc(O)cc3)N2C1=O	1.51	-0.239	-0.072	-0.661 (inactive)	0.784	0.767	0.0059	0.177	0.592	0.0015
O=C(NCC(O)CO)[C@]1(CCS(=O)(=O)c2ccccc2)N=C(c2ccc(OCCCO)cc2)O[C@@H]1c1ccccc1 (stereo not given in full)	1.11	1.28	1.34	0.833 (inactive)	0.305	0.516	-0.498	-0.365	-0.868	0.529
C=C(C(=O)CC[C@@H](OC(=O)c1cccnc1)c1ccc(OCCO)cc1)C(C)C	0.603	-0.312	-0.188	-0.255 (inactive)	0.922	0.154	-0.255	0.802	0.906	0.223
[N-]=[N+]=Nc1ccccc1C[C@]1(C(=O)N2CCCCC2)N=C(c2ccc(OCCCO)cc2)O[C@H]1c1ccccc1N=[N+]=[N-]	1.42	0.0941	1.18	-0.103 (inactive)	1.4	0.743	-0.0207	0.611	-0.235	1.25
COc1ccccc1CN1C(=O)c2ccccc2[C@](Cc2ccccc2I)(C(=O)NC2CC2)[C@@H]1c1ccc(CO)cc1	1.58	-0.617	0.042	0.0417 (inactive)	1.23	1.33	0.385	1.29	0.974	0.154
COC(=O)[C@@]1(Cc2ccc(OC)cc2)[C@H]2c3cc(C(=O)N4CCCC4)n(C[C@H](O)CO)c3C[C@H]2CN1C(=O)c1ccccc1	1.06	0.642	0.913	1.19 (inactive)	0.974	-0.681	-0.352	-0.519	-0.385	0.903
CC(C)NC(=O)[C@@H]1c2ccccc2C(=O)N(C2CCCCC2)[C@H]1c1ccc(CO)cc1	0.576	0.678	0.919	0.0672 (inactive)	0.902	0.889	0.101	0.28	-0.161	0.445
O=P(NCC1(CC2(c3ccccc3)CO2)CC1)(c1ccccc1)c1ccccc1 (stereo not given)	1.57	0.29	1.02	-1.45 (inactive)	-0.686	-1.49	-1.28	-1.37	-0.915	0.758
COC(=O)[C@@]1(Cc2ccc(OC)cc2)[C@H]2c3cc(C(=O)N(C)C)n(Cc4ccc(OC)c(OC)c4)c3C[C@H]2CN1C(=O)c1ccccc1	0.851	0.476	1.16	-2.25 (inactive)	0.81	1.28	0.149	0.943	-0.649	0.807
CC(C)[C@H]1COC(=O)N1C(=O)[C@H]1[C@@H](c2ccccc2)N(c2ccccc2)O[C@@H]1C	0.22	-0.139	-0.273	0.145 (inactive)	0.521	0.474	0.218	1.04	0.517	0.264
C=CCC(OC(C)=O)[C@@H]1[C@@H](N(Cc2cc3ccccc3o2)C(=O)c2ccc(C)cc2)c2cc(OCCCO)ccc2N1C(=O)c1ccc(-c2ccccc2)cc1 (stereo not given in full)	-0.433	-0.228	0.118	-3.23 (inactive)	0.161	-0.291	0.0009	0.363	0.111	1.32
